Bioassay records as filed in PubChem.
This excerpt belongs to a sample that is enriched for hits.
IDE exosite FP: exo-site inhibitors of human IDE, primary screen, biochemical, fluorescence anisotropy, probe displacement; hit rate 6.3% among 17,000; Insulin-degrading enzyme (Homo sapiens), P14735; z-score at 20 µM; purified IDE, FL-6b probe fluorescence polarization; active compounds read low; AID 1259349, 2017;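 active = z-score of -3 or lower, meaning strong loss of probe binding signal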;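 also: His-tagged human IDE residues 42-1019 made in E. coli with 30 nM FL-6b probe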
Target sequence (P14735 42-1019 limits assumed): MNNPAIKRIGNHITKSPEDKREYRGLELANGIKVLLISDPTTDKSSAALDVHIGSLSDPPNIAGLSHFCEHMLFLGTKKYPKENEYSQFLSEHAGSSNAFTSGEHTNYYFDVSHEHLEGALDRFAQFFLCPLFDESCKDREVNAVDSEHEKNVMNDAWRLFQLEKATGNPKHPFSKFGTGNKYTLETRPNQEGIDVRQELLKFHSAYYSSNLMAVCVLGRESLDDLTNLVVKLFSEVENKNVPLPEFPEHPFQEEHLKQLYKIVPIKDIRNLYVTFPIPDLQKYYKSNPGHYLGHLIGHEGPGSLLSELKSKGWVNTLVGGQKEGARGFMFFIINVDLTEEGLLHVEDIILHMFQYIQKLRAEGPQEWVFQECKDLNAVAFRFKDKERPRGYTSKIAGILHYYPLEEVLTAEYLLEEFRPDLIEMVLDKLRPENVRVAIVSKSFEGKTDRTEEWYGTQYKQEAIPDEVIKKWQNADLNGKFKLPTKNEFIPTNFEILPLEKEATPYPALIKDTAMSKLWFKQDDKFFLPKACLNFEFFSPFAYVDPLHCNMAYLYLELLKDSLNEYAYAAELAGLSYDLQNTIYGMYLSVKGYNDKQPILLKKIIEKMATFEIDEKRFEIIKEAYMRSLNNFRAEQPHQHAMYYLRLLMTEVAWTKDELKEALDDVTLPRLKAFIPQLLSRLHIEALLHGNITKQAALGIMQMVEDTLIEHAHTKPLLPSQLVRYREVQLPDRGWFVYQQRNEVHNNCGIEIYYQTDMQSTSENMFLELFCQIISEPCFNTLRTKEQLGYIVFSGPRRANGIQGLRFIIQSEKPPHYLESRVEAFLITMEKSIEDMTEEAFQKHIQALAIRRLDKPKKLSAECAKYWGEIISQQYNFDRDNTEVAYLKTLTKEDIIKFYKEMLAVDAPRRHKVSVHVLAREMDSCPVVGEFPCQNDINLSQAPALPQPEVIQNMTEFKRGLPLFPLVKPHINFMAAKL
* hit, by the source's call; ! = not active in a repeat.

SMILES | IDE exosite FP
COCC(=O)N1CC(=O)N2[C@H](CO)[C@H](c3ccc(C#Cc4cccnc4)cc3)[C@@H]2C1 | -1.29
COc1ccccc1-c1ccc([C@@H]2[C@H](CO)N3CCCCN(Cc4ccncc4)C[C@@H]23)cc1 | -8.86*
CCCNC(=O)N1C[C@@H](C)[C@@H](OC)CN(C)C(=O)c2ccc(NC(=O)CC)cc2OC[C@@H]1C | -0.861
CCN(C[C@H]1N[C@H](CO)[C@H]1c1ccc(C2=CCCC2)cc1)C(=O)c1ccncc1 | 2.27
CN(C)C(=O)c1ccc(-c2ccc([C@H]3[C@@H](C#N)N(S(C)(=O)=O)[C@H]3CO)cc2)cc1 | -0.778
OC[C@H]1[C@H](c2ccc(/C=C/c3ccccc3)cc2)[C@@H]2CN(Cc3cccnc3)CCCCN12 | -2.44
CCCNC(=O)Nc1ccc2c(c1)C(=O)N(C)[C@H]1CC[C@H](CC(=O)Nc3cc(F)ccc3F)O[C@@H]1CO2 | 0.594
Cc1cccc(-c2ccc([C@H]3[C@H](CO)N4CCCCN(Cc5ccncc5)C[C@@H]34)cc2)c1 | -3.73*
COc1ccc(C#Cc2ccc([C@H]3[C@H](CO)N4C(=O)CN(C(=O)C5CCOCC5)C[C@@H]34)cc2)cc1 | -1.15
C[C@@H]1CCn2cc(nn2)COC[C@@H](Cc2ccccc2)NC1=O | 0.082
CN1C(=O)c2cc(NC(=O)Cc3cccs3)ccc2OC[C@H]2O[C@H](CC(=O)NCc3ccc(-c4ccccc4)cc3)CC[C@H]21 | -1.78
O=C(Cc1ccccc1)N1CC(=O)N2[C@H](C1)[C@@H](c1ccc(Br)cc1)[C@@H]2CO | -5.06*
Cc1cccc(S(=O)(=O)N2[C@@H]3CNC[C@H]2C3c2ccc(-c3ccncc3)cc2)c1 (stereo partly specified) | 1.83
COc1ccc(C#Cc2ccc([C@H]3[C@@H](CO)N4C(=O)CN(C(=O)C5CCOCC5)C[C@H]34)cc2)cc1 | -1.44
COCC(=O)N1CC(=O)N2[C@@H](CO)[C@H](c3ccc(C#Cc4cccnc4)cc3)[C@@H]2C1 | 1.09
OC[C@@H]1[C@@H](c2ccc(-c3ccc(F)cc3)cc2)[C@@H]2CN(Cc3cccnc3)CCCCN12 | 1.18
O=C(CN1CCOCC1)N1CC(=O)N2[C@@H](CO)[C@H](c3ccc(-c4ccccc4)cc3)[C@@H]2C1 | 1.49
O=C(Cc1ccccc1)N1CC(=O)N2[C@H](CO)[C@H](c3ccc(Br)cc3)[C@H]2C1 | -1.63
C(=C\c1ccc(C2[C@H]3CNC[C@@H]2N3Cc2cncnc2)cc1)/c1ccccc1 (stereo partly specified) | 0.522
C[C@@H](O)C#Cc1ccc([C@H]2[C@@H](CO)N3CCCCN(C(=O)c4ccc(F)cc4)C[C@H]23)cc1 | 1.72
COc1ccc2c3c(n(C)c2c1)[C@H](CO)N(Cc1cccc(F)c1)CC31CCN(C(=O)Cc2ccccc2)CC1 | -3.69*
CCC(=O)N1CC(=O)N2[C@H](CO)[C@@H](c3ccc(C#CC4CCCCC4)cc3)[C@H]2C1 | 3.89
O=C(C1CCC1)N1CCCCN2[C@@H](CO)[C@@H](c3ccc(-c4ccncc4)cc3)[C@@H]2C1 | 0.0138
OC[C@@H]1[C@@H](c2ccc(C#Cc3ccccc3F)cc2)[C@H]2CN(CC3CCOCC3)CCCCN12 | 2.23
O=C(C1CCC1)N1CC(=O)N2[C@H](C1)[C@@H](c1ccc(C#Cc3cccc(F)c3)cc1)[C@@H]2CO | -1.26
SMILES | IDE exosite FP
CC(C)NC(=O)N1[C@@H](CO)[C@@H]2c3ccccc3N(C)C[C@@H]21 | 3.1
O=C(Nc1ccccc1F)N1CCCCN2[C@H](CO)[C@@H](c3ccc(C#Cc4ccccc4)cc3)[C@H]2C1 | -4.14*
COc1ccccc1C#Cc1ccc([C@H]2[C@@H](C#N)N(C(=O)C3CCC3)[C@@H]2CO)cc1 | -7.84*
COCC(=O)Nc1ccc2c(c1)[C@@H]1C[C@H](CC(=O)NCc3ccc4c(c3)OCO4)O[C@@H](CO)[C@@H]1O2 | 1.99
Cc1ccccc1-c1ccc([C@H]2[C@H]3CN(C(=O)c4ccc(F)cc4)CC(=O)N3[C@H]2CO)cc1 | -4.27*
N#C[C@@H]1[C@H](c2ccccc2C2=CCCC2)[C@H](CO)N1C(=O)C1CCCC1 | 0.661
O=C1N[C@@H](c2ccccc2)COCc2cnnn2CC[C@H]1Cc1ccc(C(F)(F)F)cc1 | 0.665
COc1cccc(-c2ccc(C3[C@H]4CNC[C@@H]3N4C(=O)Nc3cc(F)ccc3F)cc2)c1 (stereo partly specified) | 3.67
COc1cccc(C#Cc2ccc([C@@H]3[C@@H](CO)N(C(=O)C4CCCCC4)[C@H]3C#N)cc2)c1 | 4.66
Cc1ccccc1-c1ccc([C@H]2[C@@H](CO)N3C(=O)CN(C(=O)c4ccc(F)cc4)C[C@@H]23)cc1 | -0.946
Cc1cccc(-c2ccc([C@H]3[C@H]4CN(C(=O)NC(C)C)CCCCN4[C@H]3CO)cc2)c1 | -14.4*
O=C(C1CCCCC1)N1CC(=O)N2[C@@H](CO)[C@@H](c3ccc(C#Cc4cccc(F)c4)cc3)[C@@H]2C1 | -4.53*
COCC(=O)NC[C@@H]1[C@H](c2ccccc2)[C@@H](CO)N1C(=O)c1ccccc1 | 0.0415
COCC(=O)N1CC(=O)N2[C@H](CO)[C@@H](c3ccc(C#CC(C)C)cc3)[C@H]2C1 | 0.863
O=C(Cc1ccccc1)N1CC(=O)N2[C@H](CO)[C@@H](c3ccc(Br)cc3)[C@H]2C1 | 0.344
C/C=C/c1ccc([C@H]2[C@@H](CNC(C)=O)N(C(=O)Cc3cccnc3)[C@H]2CO)cc1 | 3.97
O=C(Cc1ccccc1)N1CC(=O)N2[C@H](C1)[C@@H](c1ccc(C#CCc3ccccc3)cc1)[C@@H]2CO | -1.64
O=C(NC1CCCC1)N1CCCCN2[C@H](CO)[C@@H](c3ccc(-c4cccnc4)cc3)[C@H]2C1 | -0.767
O=C(Nc1ccccc1F)N1CC(=O)N2[C@H](C1)[C@@H](c1ccc(C#Cc3ccc(F)cc3)cc1)[C@@H]2CO | 4.16
CCCNC(=O)Nc1ccc2c(c1)OC[C@H](C)N(S(C)(=O)=O)C[C@H](C)[C@@H](OC)CN(C)C2=O | 0.46
COc1ccccc1C#Cc1ccc([C@@H]2[C@@H](C#N)N(C(=O)C3CCCCC3)[C@@H]2CO)cc1 | -8.59*
O=S(=O)(c1ccccc1)N1CCCCN2[C@H](CO)[C@H](c3ccc(C#Cc4ccccn4)cc3)[C@H]2C1 | -3.19*
CO[C@H]1CN(C)C(=O)c2cc(NC(=O)c3cnccn3)ccc2OC[C@H](C)NC[C@H]1C | -0.0121
O=C(c1cccnc1)N1CC(=O)N2[C@H](CO)[C@H](c3ccc(-c4ccc(F)cc4)cc3)[C@@H]2C1 | 0.282
CCCC#Cc1ccc([C@H]2[C@@H](CO)N3C(=O)CN(C(=O)c4ccccn4)C[C@@H]23)cc1 | 2.37
O=C(CN1CCOCC1)N1CC(=O)N2[C@H](CO)[C@@H](c3ccc(-c4cccc(F)c4)cc3)[C@H]2C1 | 1.21
Cc1ccc(-c2ccc([C@@H]3[C@@H](CO)N4C(=O)CN(C(=O)c5cccnc5)C[C@@H]34)cc2)cc1 | -3.61*
O=C(c1cccc(F)c1)N1CC2(C1)[C@@H](c1ccccc1)[C@@H](CO)N2Cc1ccccn1 | -0.00565
